# From the supplement of paper PMC12645437, “Orthogonal IMiD-Degron Pairs Induce Selective Protein Degradation in Cells” (ACS Chemical Biology, 2025)
# Over roughly 8,300 sequences, “log2 fold change of degron read counts, EGFP-low vs EGFP+ sorted cells (limma voom), compound-induced degradation” has its median near -1.1; the highest 2% begin near 3.2. The full list was thinned out, with the highest values kept by preference.
# B1: 46F_47A_49N_50Q_52G_53H_54Q_55F_67L_, Q9UKT9 (peptide)
# chain: FACNQCGHQFTQKGNLLRHIKL
# B2: 46F_47R_49N_50V_52G_53A_54Q_55F_67L_, Q9UKT9 (peptide)
# chain: FRCNVCGAQFTQKGNLLRHIKL
# B3: 46F_47N_49P_50I_52G_53H_54Y_55F_67L_, Q9UKT9 (peptide)
# chain: FNCPICGHYFTQKGNLLRHIKL
# B4: 46F_47F_49S_50V_52G_53H_54K_55F_67L_, Q9UKT9 (peptide)
# chain: FFCSVCGHKFTQKGNLLRHIKL
# B5: 46F_47C_49S_50V_52G_53H_54V_55F_67L_, Q9UKT9 (peptide)
# chain: FCCSVCGHVFTQKGNLLRHIKL
# B6: 46F_47F_49P_50I_52G_53A_54S_55F_67L_, Q9UKT9 (peptide)
# chain: FFCPICGASFTQKGNLLRHIKL
# B7: 46F_47T_49P_50I_52G_53A_54S_55F_67L_, Q9UKT9 (peptide)
# chain: FTCPICGASFTQKGNLLRHIKL
# B8: 46F_47F_49N_50I_52G_53A_54S_55F_67L_, Q9UKT9 (peptide)
# chain: FFCNICGASFTQKGNLLRHIKL
# B9: 46F_47H_49P_50I_52G_53A_54S_55F_67L_, Q9UKT9 (peptide)
# chain: FHCPICGASFTQKGNLLRHIKL
# B10: 46F_47G_49P_50I_52G_53A_54S_55F_67L_, Q9UKT9 (peptide)
# chain: FGCPICGASFTQKGNLLRHIKL
# B11: 46F_47I_49D_50I_52G_53A_54R_55F_67L_, Q9UKT9 (peptide)
# chain: FICDICGARFTQKGNLLRHIKL
# B12: 46F_47G_49N_50V_52G_53A_54W_55F_67L_, Q9UKT9 (peptide)
# chain: FGCNVCGAWFTQKGNLLRHIKL
# B13: 46F_47F_49D_50I_52G_53A_54Y_55F_67L_, Q9UKT9 (peptide)
# chain: FFCDICGAYFTQKGNLLRHIKL
# B14: 46F_47Q_49P_50I_52G_53A_54G_55F_67L_, Q9UKT9 (peptide)
# chain: FQCPICGAGFTQKGNLLRHIKL
# B15: 46F_47S_49P_50I_52G_53A_54G_55F_67L_, Q9UKT9 (peptide)
# chain: FSCPICGAGFTQKGNLLRHIKL
# B16: 46F_47V_49P_50I_52G_53A_54G_55F_67L_, Q9UKT9 (peptide)
# chain: FVCPICGAGFTQKGNLLRHIKL
# B17: 46F_47Y_49P_50I_52G_53A_54G_55F_67L_, Q9UKT9 (peptide)
# chain: FYCPICGAGFTQKGNLLRHIKL
# B18: 46F_47D_49P_50I_52G_53A_54G_55F_67L_, Q9UKT9 (peptide)
# chain: FDCPICGAGFTQKGNLLRHIKL
# B19: 46F_47G_49P_50I_52G_53A_54G_55F_67L_, Q9UKT9 (peptide)
# chain: FGCPICGAGFTQKGNLLRHIKL
# B20: 46F_47K_49P_50I_52G_53A_54G_55F_67L_, Q9UKT9 (peptide)
# chain: FKCPICGAGFTQKGNLLRHIKL
# B21: 46F_47L_49P_50I_52G_53A_54G_55F_67L_, Q9UKT9 (peptide)
# chain: FLCPICGAGFTQKGNLLRHIKL
# B22: 46F_47W_49P_50I_52G_53A_54G_55F_67L_, Q9UKT9 (peptide)
# chain: FWCPICGAGFTQKGNLLRHIKL
# B23: 46F_47T_49P_50I_52G_53A_54G_55F_67L_, Q9UKT9 (peptide)
# chain: FTCPICGAGFTQKGNLLRHIKL
# B24: 46F_47R_49P_50I_52G_53A_54G_55F_67L_, Q9UKT9 (peptide)
# chain: FRCPICGAGFTQKGNLLRHIKL
# B25: 46F_47A_49P_50I_52G_53A_54G_55F_67L_, Q9UKT9 (peptide)
# chain: FACPICGAGFTQKGNLLRHIKL
# B26: 46F_47E_49D_50Q_52G_53A_54Y_55F_67L_, Q9UKT9 (peptide)
# chain: FECDQCGAYFTQKGNLLRHIKL
# B27: 46F_47G_49D_50Q_52G_53A_54T_55F_67L_, Q9UKT9 (peptide)
# chain: FGCDQCGATFTQKGNLLRHIKL
# B28: 46F_47W_49E_50I_52G_53A_54F_55F_67L_, Q9UKT9 (peptide)
# chain: FWCEICGAFFTQKGNLLRHIKL
# Target: T1, CRBN, Q96SW2
# T1 chain: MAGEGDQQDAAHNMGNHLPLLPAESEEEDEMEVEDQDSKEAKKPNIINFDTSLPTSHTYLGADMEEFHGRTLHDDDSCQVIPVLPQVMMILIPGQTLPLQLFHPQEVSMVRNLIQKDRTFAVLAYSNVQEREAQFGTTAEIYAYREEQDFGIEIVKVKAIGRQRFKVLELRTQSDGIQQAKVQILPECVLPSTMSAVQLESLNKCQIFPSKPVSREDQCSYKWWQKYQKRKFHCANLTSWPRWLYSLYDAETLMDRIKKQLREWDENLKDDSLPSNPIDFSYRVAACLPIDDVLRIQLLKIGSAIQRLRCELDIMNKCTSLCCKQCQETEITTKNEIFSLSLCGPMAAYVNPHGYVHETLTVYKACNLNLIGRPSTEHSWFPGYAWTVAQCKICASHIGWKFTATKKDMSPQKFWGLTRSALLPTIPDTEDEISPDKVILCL
# Test: log2 fold change of degron read counts, EGFP-low vs EGFP+ sorted cells (limma voom), compound-induced degradation; higher = more compound-induced degradation of the degron-EGFP fusion; degrons are variants of IKZF1/3 zinc finger 2; compound dose not given here
# Conditions: Jurkat, 18 h
# [1] = compound: compound 19 (5-tert-butyl-thalidomide)
# [2] = compound: compound 22 (5-morpholino-thalidomide)
# [3] = compound: compound 33 (diphenyl IMiD analogue)
# 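Further: pooled lentiviral library of zinc finger degron-EGFP fusions in mCherry-positive Jurkat cells, FACS-sorted after compound exposure, with degron abundance counted by next-generation sequencing.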
Sequence,log2 fold change of degron read counts [1],log2 fold change of degron read counts [2],log2 fold change of degron read counts [3],log2 fold change of degron read counts (compound: thalidomide)
B1,-2.48,-3.06,-3.27,-2.92
B2,-1.54,-1.19,-0.656,-0.561
B3,-1.6,-1.7,-1.47,-1.44
B4,-1.05,-2.36,-2.5,-2.6
B5,-1.81,-2.39,-2.47,-2.11
B6,3.26,3.18,2.18,1.74
B7,2.17,3.02,2.88,3.23
B8,2.16,2.55,1.2,-0.157
B9,2.77,2.54,2.08,0.926
B10,3.27,2.28,2.49,1.31
B11,-0.557,1.75,0.63,1.41
B12,-1.56,-2,-0.753,-1.74
B13,2.55,1.36,-0.119,-1.9
B14,2.39,2.05,1.77,3.69
B15,2.83,1.27,1.76,0.755
B16,1.09,3.08,2.04,2.98
B17,2.99,2.02,2.1,-0.123
B18,2.33,-0.146,0.564,1.11
B19,3.28,1.32,2.32,0.446
B20,2.08,-0.359,-0.702,0.6
B21,1.86,0.187,1.6,1.01
B22,3.3,2.73,1.87,0.518
B23,1.55,2.19,2.35,2.4
B24,2.23,1.8,2.28,1.55
B25,3.61,1.67,0.663,0.803
B26,-2.99,-3.59,-2.13,-2.26
B27,-1.78,-2.27,-1.3,-2.71
B28,3.03,3.13,2.12,-0.452
